Rows were chosen to be rich in hits. Some 10% of all compounds tested hit in one or more screens of this group.
KB-V1 MDR tox: kills drug-selected multidrug resistant KB-V1 cells | KB-V1 MDR cells viability, CellTiter-Glo, 72 h | Potency, µM (highest dose often 46.1 µM), usual class: cytotoxic | hit rate 3.4% among 400,000 | AID 1347076; further: on the % scale 0 is the no-effect control and ±100 the full control effect; nearly all actives have a fitted effect of over 60% in size
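qHTS viability screen in drug-selected KB-V1 MDR cells: 72 h compound treatment at 37 degrees C, ATP luminescence end point.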
KB-3-1 cytotox: KB-3-1 parental cell cytotoxicity; AID 1347075; Potency, µM (top dose mostly 46.1 µM), most hits filed as cytotoxic; KB-3-1 viability, CellTiter-Glo ATP luminescence, 72 h; hit rate 1.4% among 400,000; further: on the % scale 0 is the no-effect control and ±100 the full control effect; nearly all actives have a fitted effect of over 60% in size
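Cells are dispensed, compounds pinned in, plates held at 37 °C for 72 h, then CellTiter-Glo is added and luminescence read after 10 minutes. Cell line: parental KB-3-1 in phenol-red-free DMEM, 10% FBS.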
MCF10A rereplic: DNA re-replication induction in MCF 10a cells | Potency, µM (doses to about 46.1 µM), for the others: top-dose activity, positive = re-replication, most hits filed as activators | MCF 10A DNA re-replication, Hoechst nuclear intensity, 48 h | hit rate 2.9% among 350,000; further: % of control where 0% means no effect; nearly all actives have a fitted effect of over 50% in size
VP16 counter: counter-screen for ROR gamma inhibitors: Gal4-VP16 reporter. Drosophila S2 Gal4-VP16 UAS-luciferase, luminescence, 20 h. Potency, µM (series often up to 53.6 µM), without a hit: at the top dose activity, negative = inhibition, hits mostly inhibitors. hit rate 3.5% among 310,000. AID 2546;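 further: Gal4-VP16 expression switched on by copper sulfate through the metallothionein promoter; on the % scale 0 is the no-effect control and ±100 the full control effect; nearly all actives have a fitted effect of over 50% in size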
SW480 rereplic: DNA re-replication induction in SW480 cells; SW480 DNA re-replication, Hoechst DNA content imaging, 48 h; Potency, µM (top dose mostly 46.1 µM), for the others: at the top dose re-replication activation, actives largely listed as activators; hit rate 1.8% among 340,000; AID 624297; further: % of control where 0% means no effect; nearly all actives have a fitted effect of over 55% in size
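DNA re-replication was detected as more nuclei of elevated Hoechst intensity after 48 hr exposure to compound (23 nL pinned per well of 250 cells).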
RORg inh: blocks mouse ROR gamma transcriptional activity | P51450 | Drosophila S2 Gal4-RORgamma UAS-luciferase reporter, 20 h | AID 2551 | hit rate 5.4% among 310,000 | Potency, µM (highest dose often 53.6 µM), for the others: at the top dose activity change, negative = inhibition, usual class: inhibitors; further: on the % scale 0 is the no-effect control and ±100 the full control effect; nearly all actives have a fitted effect of over 60% in size
Target sequence (P51450 whole entry, looked up, the tested form may be a part): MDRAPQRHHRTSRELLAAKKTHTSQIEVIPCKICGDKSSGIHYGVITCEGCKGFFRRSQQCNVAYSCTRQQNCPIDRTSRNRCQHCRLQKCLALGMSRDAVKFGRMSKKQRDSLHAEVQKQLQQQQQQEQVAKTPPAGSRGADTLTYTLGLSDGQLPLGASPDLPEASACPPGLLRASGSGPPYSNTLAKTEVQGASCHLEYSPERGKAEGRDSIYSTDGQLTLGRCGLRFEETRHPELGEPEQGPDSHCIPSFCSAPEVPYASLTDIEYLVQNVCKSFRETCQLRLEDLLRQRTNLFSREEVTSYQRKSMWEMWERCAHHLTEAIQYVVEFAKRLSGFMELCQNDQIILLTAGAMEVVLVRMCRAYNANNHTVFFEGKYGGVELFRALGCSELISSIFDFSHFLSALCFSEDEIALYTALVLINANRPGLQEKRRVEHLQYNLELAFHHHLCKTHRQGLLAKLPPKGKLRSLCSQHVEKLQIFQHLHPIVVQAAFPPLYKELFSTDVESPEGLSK
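Luminescence from a UAS-regulated Photinus luciferase reporter in stably transfected Drosophila Schneider cells is measured; decreased signal marks ROR gamma inhibition. Fusion expression is induced by 700 uM copper sulfate for 20 hr.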
Active calls of the source: *; i = inactive; ? = inconclusive; . = no result shown; [ ] = dose if it differs, or a comment. The call rests on the fitted dose curve; in most records, active means well fitted curve in the direction sought with a large enough effect; inconclusive means small, poorly fitted or top-dose-only effect, or another doubt; inactive means no such curve, though single readings can be large; an effect the other way counts as inactive or inconclusive. Potency means the concentration at half of the fitted maximal effect.

SMILES	KB-V1 MDR tox	KB-3-1 cytotox	MCF10A rereplic	VP16 counter	SW480 rereplic	RORg inh
O=C(Nc1cccc(C(=O)N2CCN(c3cccc(Cl)c3)CC2)c1)c1nsc2ccccc12	i	i	.	.	.	.
CN(c1ccccc1)c1ccc(/C=C(\C#N)c2nnc3n2CCCCC3)cc1[N+](=O)[O-]	10µM*	?	?	0%	-5%	?
Cc1ccc(-c2cc(-c3ccccc3)c(C#N)c(N)n2)o1	i	i	18µM*	?	18µM*	20µM*
CCN(C(=O)Cn1nnc2sc3c(c2c1=O)CCC(C(C)(C)C)C3)c1cccc(C)c1 (stereo not given)	i	i	.	.	.	.
CCOc1ccc(CNC(=O)c2cnc3sc(N4CCC(C)CC4)nn3c2=O)cc1OC	i	i	.	.	.	.
COc1ccccc1-c1cc(NC(=O)COc2ccccc2Cl)n(-c2ccccc2)n1	i	i	.	.	.	.
CS(=O)(=O)N1CCN(c2ccc(NC(=O)c3ccc([N+](=O)[O-])o3)cc2)CC1	18µM*	i	2.1µM*	?	-78%	-36%
Cc1ccc(CNCc2cc3c(C(C)(C)C)nn(-c4ccccc4)c3[nH]c2=O)cc1	23µM*	i	?	13µM*	?	?
COc1cccc(/C=N/n2c(C3CCCCC3)n[nH]c2=S)c1	i	i	?	10µM*	7%	4.5µM*
O=c1c2cc(Cl)ccc2nc(-c2ccccc2Cl)n1O	i	i	?	20µM*	-3%	?
O=C(NC1CCCCC1)C(c1ccccc1)N(C(=O)c1cccs1)c1ccc2c(c1)OCO2 (stereo not given)	?	i	-6%	-15%	1.3µM*	-11%
COc1ccc(C(C)=O)cc1CC(=O)NC1CCCCCC1	i	i	-8%	4%	-8%	-12%
CCOC(=O)C1=C(CSc2nc3c(cc2C#N)CN(C)CC3)OC(N)=C(C#N)C1c1ccncc1 (stereo not given)	i	i	?	-2%	?	20%
Cc1cccc(Oc2nc3ccccn3c(=O)c2/C=C(\C#N)c2nc3ccccc3s2)c1C	i	?	.	.	.	.
CC(C(=O)OCC(=O)N1CCN(c2ccccc2)CC1)N1C(=O)c2ccccc2C1=O (stereo not given)	i	i	?	.	-11%	.
COc1ccc(Cc2n[nH]c(=S)n2-c2cc(C)ccc2C)cc1OC	i	i	.	.	.	.
CC(C)c1ccc(C(=O)C[N+]2(C)CCOCC2)cc1	i	i	.	.	.	.
Cc1nc(-n2[nH]c3c(c2=O)CCCC3)[nH]c(=O)c1Cc1ccccc1	2.6µM*	?	21µM*	2.5µM*	9.2µM*	2.2µM*
Cc1ccc2[nH]c(=O)c(CN(Cc3ccco3)C(=O)c3ccncc3)cc2c1	?	12µM*	?	4%	?	14%
Cc1ccc(S(=O)(=O)N2CCN(S(=O)(=O)c3ccc4c(c3)OCCCO4)CC2)cc1	i	?	.	.	.	.
CNC(=O)CCC(=O)Nc1ccc(C(=O)OC)cc1	i	i	-1%	-11%	0%	-28%
Cc1nc2sc3c(NCc4ccco4)ncnc3c2c2c1COC(C)(C)C2	18µM*	?	?	-16%	?	-10%
Cc1cc(C)nc(N/N=C/c2ccco2)n1	i	i	-3%	14%	-4%	23%
CC(OC(=O)c1nc(Cl)ccc1Cl)C(=O)Nc1ccc2c(c1)OCCO2 (stereo not given)	i	i	1.6µM*	.	-37%	.
CC(=O)NCCNc1ccnc(-c2ccccc2C(F)(F)F)n1	.	.	.	-1%	.	1%
SMILES	KB-V1 MDR tox	KB-3-1 cytotox	MCF10A rereplic	VP16 counter	SW480 rereplic	RORg inh
Cc1ccc2nc(N3C(=O)C(O)=C(C(=O)c4ccc(C)o4)C3c3cccc(O)c3)sc2c1 (stereo not given)	i	i	23µM*	-16%	17%	-3%
Cc1cccc(-n2c(O)c(C=Nc3cc(O)ccc3C)c3ccccc3c2=O)n1	i	i	-1%	-15%	0%	11µM*
COCCCNC(=O)c1cccn2c(=O)c3cc4ccccc4cc3nc12	4.1µM*	i	13µM*	7%	?	-31%
Cc1nnc(NC(=O)C23CC4CC(C)(CC(C)(C4)C2)C3)s1	i	i	-24%	.	5%[1.84 µM]	.
Cc1ccc2c(c1)c(=O)c(S(=O)(=O)c1ccc(C)c(C)c1)cn2CC(=O)Nc1ccccc1	i	i	.	.	.	.
CSc1ccc(C2Nc3cccc4cccc(c34)N2)cc1	i	i	6%	-13%	7%	-10%
Cc1cccc(CSc2nnc(CCCCCN)o2)c1	i	i	.	.	.	.
COc1c([N+](=O)[O-])ccc(N)c1N	i	i	.	.	.	.
CCN(CC)C(=O)Oc1ccc2c(=O)c(-c3ccccc3)coc2c1	21µM*	i	-15%	?	6%	-36%
Cc1ccccc1NC(=O)Cn1c(SCC(=O)Nc2ccc(F)cc2)nc2ccccc21	i	i	.	.	.	.
COc1ccccc1-c1sc2ccccc2c1-c1ccc(O)cc1	i	i	?	.	16µM*	.
OCCOCCN1CCN(C2=Nc3ccccc3Sc3ccccc32)CC1	i	i	-20%	-3%	-10%	8%
CCCCNC(=S)Nc1ccc([N+](=O)[O-])cc1	?	?	18µM*	2%	-4%	-14%
Cc1cc([N+](=O)[O-])nn1CC(=O)N/N=C/c1ccccc1O	i	i	5%	7.1µM*	?	2.2µM*
COc1ccccc1Cn1c(=S)[nH]c2ccc(Br)cc2c1=O	i	i	2%	5.6µM*	4%	2µM*
COc1ccc(N2CCN(C(=O)c3[nH]c(C(F)(F)F)nc3-c3ccccc3)CC2)cc1	i	i	.	.	.	.
CC(/C=N\NC(=O)c1cc(C)oc1C)=C\c1ccccc1	i	i	12%	?	0%	6.3µM*
O=C(C[n+]1cccc(Br)c1)c1cccc([N+](=O)[O-])c1	i	i	.	.	.	.
O=C1C=CC(=O)c2c(O)c(N3CCN(CCO)CC3)c(Cl)c(O)c21	?	5.2µM*	0%	.	0.65µM*	.
Cc1ccc(CN(C(=O)c2cc3ccccc3oc2=O)C2CCS(=O)(=O)C2)cc1 (stereo not given)	15µM*	i	-3%	-4%	-8%	?

Assay outcomes from PubChem BioAssay.
